# Measurements published in the supplement of paper PMC7380943.
# Tested on: CLZ3 (HCA2 human fibroblast dual HR-NHEJ reporter)
# Assay: NHEJ repair efficiency (GFP+ cells) relative to control (log10 fold); higher = more non-homologous end joining
# Conditions: 5 µM; doxycycline 0.5 ug/mL
# 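Note: compound given one day ahead of doxycycline, which switches on I-SceI endonuclease to cut the chromosomally integrated reporter and create DSBs.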
row,SMILES,NHEJ repair efficiency (log10)
1,COc1cc(/C=C/C(=O)O)ccc1O [Sodium Ferulate],-0.0171
2,COc1cc(/C=C/C(=O)O)ccc1O [Ferulaic Acid],-0.0555
3,CC[C@]12CCCN3CCc4c(n(c5ccccc45)[C@@](O)(C(=O)OC)C1)[C@@H]32 [Vincamine],0.104
4,CCCCCCCC/C=C\CCCCCCCC(=O)OCC(COC(=O)CCCCCCC/C=C\CCCCCCCC)OC(=O)CCCCCCC/C=C\CCCCCCCC [Glycerol Trioleate],-0.000616
5,CC1(C)[C@@H](O[C@H]2O[C@H](C(=O)O)[C@@H](O)[C@H](O)[C@H]2O[C@@H]2O[C@H](C(=O)O)[C@@H](O)[C@H](O)[C@H]2O)CC[C@]2(C)[C@H]3C(=O)C=C4[C@@H]5C[C@@](C)(C(=O)O)CC[C@]5(C)CC[C@@]4(C)[C@]3(C)CC[C@@H]12 [Monoammonium Glycyrrhizinate],0.137
6,C=C1C[C@@]23CC[C@H]4[C@@](C)(CCC[C@@]4(C)C(=O)O[C@@H]4O[C@H](CO)[C@@H](O)[C@H](O)[C@H]4O)[C@@H]2CC[C@]1(O[C@@H]1O[C@H](CO)[C@@H](O)[C@H](O)[C@H]1O[C@@H]1O[C@H](CO)[C@@H](O)[C@H](O)[C@H]1O)C3 [Stevioside],0.149
7,COC(=O)c1c2c(c3ccccc3c1O)OC(C)(C)C=C2 [Rubimaillin],0.0202
8,"O=C(/C=C/c1ccc(O)c(O)c1)OC1CC(OC(=O)/C=C/c2ccc(O)c(O)c2)(C(=O)O)CC(O)C1O (stereo unspecified) [1,3-Dicaffeoylquinic Acid]",0.0818
9,CCCCCCCCCCCCCCCC(=O)O [Palmitic Acid],0.0513
10,O=c1c(O[C@@H]2O[C@H](CO)[C@H](O)[C@H](O)[C@H]2O)c(-c2ccc(O)c(O)c2)oc2cc(O)cc(O)c12 [Hyperoside],0.0115
11,O=c1c(-c2ccc(O)cc2)coc2cc(O)cc(O)c12 [Genistein],-0.0971
12,O=c1cc(-c2ccc(O)c(-c3c(O)cc(O)c4c(=O)cc(-c5ccc(O)cc5)oc34)c2)oc2cc(O)cc(O)c12 [Amentoflavone],0.0928
13,C[C@@]12C[C@@]3(O)O[C@@H](O1)[C@]1(COC(=O)c4ccc(O)cc4)[C@@H]3C[C@]12O[C@@H]1O[C@H](CO)[C@@H](O)[C@H](O)[C@H]1O [Oxypaeoniflorin],0.00873
14,CC(C)=C1CC[C@@H](C)CC1=O [Pulegone],0.114
15,CC(CC(=O)C[C@@H](C)[C@H]1CC(=O)[C@@]2(C)C3=C(C(=O)C[C@]12C)[C@@]1(C)CCC(=O)C(C)(C)[C@@H]1C[C@@H]3O)C(=O)O (stereo partly specified) [Ganoderic Acid D],0.113
16,O=C(O)c1cc(O)c(O)c(O)c1 [Gallic acid],0.0481
17,COC(=O)[C@@]1(C)CC[C@]2(C(=O)O)CC[C@]3(C)C(=CC[C@@H]4[C@@]5(C)C[C@H](O)[C@H](O)[C@@](C)(CO)[C@@H]5CC[C@]43C)[C@@H]2C1 [Phytolaccagenin],0.0274
18,CC(=O)CCc1ccc(O)cc1 [Raspberry Ketone],-0.163
19,COc1ccc([C@H]2OC[C@H]3[C@@H]2CO[C@H]3c2ccc(O[C@@H]3O[C@H](CO)[C@@H](O)[C@H](O)[C@H]3O)c(OC)c2)cc1OC [Phillyrin],-0.0633
20,O=c1c(O[C@@H]2O[C@H](CO)[C@@H](O)[C@H](O)[C@H]2O)c(-c2ccc(O)cc2)oc2cc(O)cc(O)c12 [Astragalin],-0.0677
21,COc1cc(O)c2c(=O)c(-c3ccc(O)cc3)coc2c1 [Prunusetin],-0.0809
22,C[C@]1(O)C[C@@H](O)[C@]2(O)C=CO[C@@H](O[C@H]3O[C@H](CO)[C@@H](O)[C@H](O)[C@H]3O)[C@@H]21 [Harpagide],0.0851
23,CC[C@H](/C=C/[C@@H](C)[C@H]1CC[C@H]2[C@@H]3CC=C4C[C@@H](O)CC[C@]4(C)[C@H]3CC[C@]12C)C(C)C [Stigmasterol],-0.155
24,COC(=O)C1=CO[C@@H](O[C@@H]2O[C@H](CO)[C@@H](O)[C@H](O)[C@H]2O)[C@H]2[C@@H]1[C@H](O)C[C@]2(C)OC(C)=O [8-O-Acetyl Shanzhiside Methyl Ester],-0.0953
25,COc1cc(/C=C/CO)ccc1O[C@@H]1O[C@H](CO)[C@@H](O)[C@H](O)[C@H]1O [Coniferin],0.0205
26,O=C(O)[C@H]1O[C@@H](Oc2cc3oc(-c4ccc(O)cc4)cc(=O)c3c(O)c2O)[C@H](O)[C@@H](O)[C@@H]1O [Scutellarin],-0.122
